From the supplement of paper PMC6378613 come the findings set out here.

Compound in the assay: Cc1ccc(-c2ccc3c(ccc4sc5c(c43)NC[C@@H](C)NC5=O)n2)cn1
Put plainly: kinase activity remaining relative to vehicle control; higher = less inhibition. On the procedure:
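In vitro radiometric kinase profiling of the MK2 inhibitor PF-3644022 at 0.1, 1 and 10 µM against a panel of kinases (MRC International Centre for Kinase Profiling, Dundee). Read-out is % kinase activity remaining relative to the vehicle control, mean of n=2.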

Chain of UniProt Q9H4A3 (Q9H4A3 whole entry, looked up): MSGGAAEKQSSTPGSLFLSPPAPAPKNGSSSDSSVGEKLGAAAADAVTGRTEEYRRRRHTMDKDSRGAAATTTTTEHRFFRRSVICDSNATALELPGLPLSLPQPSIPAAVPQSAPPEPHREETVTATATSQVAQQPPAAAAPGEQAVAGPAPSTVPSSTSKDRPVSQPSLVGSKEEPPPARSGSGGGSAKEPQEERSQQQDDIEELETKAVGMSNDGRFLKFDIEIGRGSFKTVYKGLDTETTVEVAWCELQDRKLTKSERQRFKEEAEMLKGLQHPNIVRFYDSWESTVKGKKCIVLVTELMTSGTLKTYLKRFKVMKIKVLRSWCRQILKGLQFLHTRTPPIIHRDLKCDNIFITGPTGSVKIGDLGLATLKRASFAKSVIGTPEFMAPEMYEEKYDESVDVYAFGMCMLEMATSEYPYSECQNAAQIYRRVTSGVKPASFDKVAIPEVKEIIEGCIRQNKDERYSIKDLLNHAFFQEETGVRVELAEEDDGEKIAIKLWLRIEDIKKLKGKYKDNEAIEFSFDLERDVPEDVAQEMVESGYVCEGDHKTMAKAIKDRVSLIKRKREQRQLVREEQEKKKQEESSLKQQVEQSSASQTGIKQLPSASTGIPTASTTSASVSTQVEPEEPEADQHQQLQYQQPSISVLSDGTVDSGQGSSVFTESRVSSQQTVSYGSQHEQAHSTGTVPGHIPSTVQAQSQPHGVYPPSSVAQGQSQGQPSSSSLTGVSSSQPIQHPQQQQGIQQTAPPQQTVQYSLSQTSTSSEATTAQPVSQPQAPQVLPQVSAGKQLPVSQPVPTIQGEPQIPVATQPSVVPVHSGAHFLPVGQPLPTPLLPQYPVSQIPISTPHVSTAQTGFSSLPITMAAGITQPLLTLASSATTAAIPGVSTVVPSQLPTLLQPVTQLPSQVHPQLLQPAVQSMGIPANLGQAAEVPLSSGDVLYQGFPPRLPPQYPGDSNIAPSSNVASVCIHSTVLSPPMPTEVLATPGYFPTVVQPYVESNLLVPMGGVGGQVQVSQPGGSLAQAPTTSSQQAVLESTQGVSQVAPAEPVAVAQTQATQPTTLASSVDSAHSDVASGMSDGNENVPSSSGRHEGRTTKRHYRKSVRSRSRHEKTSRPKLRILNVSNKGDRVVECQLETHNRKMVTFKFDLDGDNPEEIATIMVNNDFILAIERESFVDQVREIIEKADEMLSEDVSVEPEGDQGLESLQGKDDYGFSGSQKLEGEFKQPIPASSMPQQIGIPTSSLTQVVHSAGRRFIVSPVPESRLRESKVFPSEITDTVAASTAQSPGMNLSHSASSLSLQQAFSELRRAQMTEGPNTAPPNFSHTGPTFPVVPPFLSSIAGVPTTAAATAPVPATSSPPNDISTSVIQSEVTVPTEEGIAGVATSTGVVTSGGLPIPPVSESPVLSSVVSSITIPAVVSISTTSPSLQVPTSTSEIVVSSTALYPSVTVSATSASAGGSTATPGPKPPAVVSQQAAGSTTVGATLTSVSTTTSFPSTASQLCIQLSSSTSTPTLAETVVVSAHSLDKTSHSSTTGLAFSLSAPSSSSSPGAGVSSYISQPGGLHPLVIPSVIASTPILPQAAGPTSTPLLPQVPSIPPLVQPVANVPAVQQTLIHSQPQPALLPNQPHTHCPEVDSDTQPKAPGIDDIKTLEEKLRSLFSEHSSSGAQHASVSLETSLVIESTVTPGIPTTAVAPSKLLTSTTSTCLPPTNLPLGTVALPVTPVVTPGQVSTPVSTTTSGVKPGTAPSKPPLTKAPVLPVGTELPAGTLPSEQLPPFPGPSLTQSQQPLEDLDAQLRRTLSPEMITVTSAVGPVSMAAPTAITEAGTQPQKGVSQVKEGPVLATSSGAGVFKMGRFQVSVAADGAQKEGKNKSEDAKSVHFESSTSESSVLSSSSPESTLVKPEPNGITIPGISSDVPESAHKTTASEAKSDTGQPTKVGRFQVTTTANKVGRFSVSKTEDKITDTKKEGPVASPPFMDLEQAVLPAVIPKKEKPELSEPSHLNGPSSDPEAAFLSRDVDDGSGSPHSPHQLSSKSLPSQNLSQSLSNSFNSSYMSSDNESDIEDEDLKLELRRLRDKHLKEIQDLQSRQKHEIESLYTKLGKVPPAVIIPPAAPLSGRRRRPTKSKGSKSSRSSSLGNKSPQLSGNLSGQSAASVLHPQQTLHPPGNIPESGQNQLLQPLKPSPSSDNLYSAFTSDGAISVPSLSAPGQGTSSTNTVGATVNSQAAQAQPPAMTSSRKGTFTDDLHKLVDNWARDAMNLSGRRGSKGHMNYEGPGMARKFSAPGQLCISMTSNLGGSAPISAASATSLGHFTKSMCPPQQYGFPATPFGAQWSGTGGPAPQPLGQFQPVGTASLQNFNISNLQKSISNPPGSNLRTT
Chain of UniProt P06239 (P06239 whole entry, looked up): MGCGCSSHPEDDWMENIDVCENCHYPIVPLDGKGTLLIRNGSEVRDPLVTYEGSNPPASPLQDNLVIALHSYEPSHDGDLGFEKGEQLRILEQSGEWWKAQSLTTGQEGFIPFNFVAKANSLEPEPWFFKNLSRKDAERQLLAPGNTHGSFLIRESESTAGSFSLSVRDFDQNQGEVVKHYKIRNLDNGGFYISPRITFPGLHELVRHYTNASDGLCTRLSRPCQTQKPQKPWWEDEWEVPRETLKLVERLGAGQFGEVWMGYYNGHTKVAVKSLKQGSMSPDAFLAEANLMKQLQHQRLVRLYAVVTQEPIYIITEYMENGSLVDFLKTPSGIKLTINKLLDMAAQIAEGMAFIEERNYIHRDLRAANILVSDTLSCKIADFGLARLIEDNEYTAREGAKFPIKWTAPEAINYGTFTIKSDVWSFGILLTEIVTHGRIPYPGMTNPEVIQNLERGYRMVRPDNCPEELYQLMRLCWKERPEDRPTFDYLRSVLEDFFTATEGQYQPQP
Chain of UniProt P16234 (P16234 whole entry, looked up): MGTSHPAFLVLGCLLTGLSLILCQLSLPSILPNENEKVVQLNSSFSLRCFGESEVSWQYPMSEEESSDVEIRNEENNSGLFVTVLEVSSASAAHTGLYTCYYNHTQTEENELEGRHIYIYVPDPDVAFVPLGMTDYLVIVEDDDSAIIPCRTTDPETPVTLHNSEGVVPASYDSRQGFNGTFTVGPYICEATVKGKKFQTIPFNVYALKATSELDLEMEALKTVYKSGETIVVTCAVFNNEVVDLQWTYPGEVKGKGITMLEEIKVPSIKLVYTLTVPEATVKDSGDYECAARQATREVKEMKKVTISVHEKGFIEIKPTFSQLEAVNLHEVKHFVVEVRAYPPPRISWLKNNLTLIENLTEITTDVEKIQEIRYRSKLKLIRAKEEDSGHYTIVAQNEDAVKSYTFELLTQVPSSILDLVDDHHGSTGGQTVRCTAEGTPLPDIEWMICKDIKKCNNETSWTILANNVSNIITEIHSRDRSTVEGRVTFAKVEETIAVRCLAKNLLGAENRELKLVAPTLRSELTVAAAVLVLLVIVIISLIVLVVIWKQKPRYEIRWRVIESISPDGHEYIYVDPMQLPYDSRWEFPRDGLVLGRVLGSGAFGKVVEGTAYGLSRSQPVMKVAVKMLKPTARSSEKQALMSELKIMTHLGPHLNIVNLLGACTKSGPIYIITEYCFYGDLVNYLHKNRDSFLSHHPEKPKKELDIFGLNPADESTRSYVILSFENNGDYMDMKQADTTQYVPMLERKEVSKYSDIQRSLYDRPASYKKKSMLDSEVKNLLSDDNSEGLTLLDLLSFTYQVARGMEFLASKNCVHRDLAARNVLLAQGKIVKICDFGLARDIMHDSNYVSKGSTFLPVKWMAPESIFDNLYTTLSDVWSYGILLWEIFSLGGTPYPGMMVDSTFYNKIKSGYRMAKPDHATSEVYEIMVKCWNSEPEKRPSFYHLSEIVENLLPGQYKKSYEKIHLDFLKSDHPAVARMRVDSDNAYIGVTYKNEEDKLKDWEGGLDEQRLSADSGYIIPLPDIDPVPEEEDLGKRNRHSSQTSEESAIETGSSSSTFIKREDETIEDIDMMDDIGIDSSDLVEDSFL
Chain of UniProt Q9NQU5 (Q9NQU5 whole entry, looked up): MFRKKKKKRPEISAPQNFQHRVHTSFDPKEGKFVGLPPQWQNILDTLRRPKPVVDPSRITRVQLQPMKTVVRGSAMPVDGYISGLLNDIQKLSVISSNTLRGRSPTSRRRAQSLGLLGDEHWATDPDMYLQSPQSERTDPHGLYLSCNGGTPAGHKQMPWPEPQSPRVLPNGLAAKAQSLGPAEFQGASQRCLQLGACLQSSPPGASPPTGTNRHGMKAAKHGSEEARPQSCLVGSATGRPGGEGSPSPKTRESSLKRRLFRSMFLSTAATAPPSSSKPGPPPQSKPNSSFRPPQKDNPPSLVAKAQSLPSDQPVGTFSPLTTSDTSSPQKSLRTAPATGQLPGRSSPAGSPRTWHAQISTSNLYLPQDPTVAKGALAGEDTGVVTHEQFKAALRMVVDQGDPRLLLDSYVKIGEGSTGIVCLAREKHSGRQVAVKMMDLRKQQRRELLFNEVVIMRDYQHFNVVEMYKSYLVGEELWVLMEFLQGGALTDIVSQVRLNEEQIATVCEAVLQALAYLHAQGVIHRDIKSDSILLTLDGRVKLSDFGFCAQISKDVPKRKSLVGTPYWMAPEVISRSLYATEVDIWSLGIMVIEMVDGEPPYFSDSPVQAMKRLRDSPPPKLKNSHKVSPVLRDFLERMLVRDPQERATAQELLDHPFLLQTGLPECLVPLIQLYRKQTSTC

Turning to PAK6 (UniProt Q9NQU5), the kinase activity remaining (inhibitor concentration 0.1 µM) came to 117%, the kinase activity remaining (inhibitor concentration 1 µM) came to 106% and the kinase activity remaining (inhibitor concentration 10 µM) was determined as 116%.
In the case of TAK1, the kinase activity remaining was determined as 113% (inhibitor concentration 0.1 µM), 109% (inhibitor concentration 1 µM) and 70% (inhibitor concentration 10 µM).
Take ASK1 (UniProt Q99683): the kinase activity remaining is, setting by setting: (inhibitor concentration 0.1 µM) 106%; (inhibitor concentration 1 µM) 80%; (inhibitor concentration 10 µM) 10%.
For YES1 (UniProt P07947), in that order: 112%, 89% and 55%.
The like results for MEKK1 (UniProt Q13233) were, in that order, 102%, 109% and 109%.
For WNK1 (UniProt Q9H4A3), in that order: 113%, 108% and 119%.
Turning to PDGFRA (UniProt P16234), the kinase activity remaining came to 104% (inhibitor concentration 0.1 µM), 108% (inhibitor concentration 1 µM) and 104% (inhibitor concentration 10 µM).
On to EPH-A4, for which the kinase activity remaining (inhibitor concentration 0.1 µM) came out at 99%, the kinase activity remaining (inhibitor concentration 1 µM) amounted to 103% and the kinase activity remaining (inhibitor concentration 10 µM) amounted to 78%.
The like results for PAK4 (UniProt O96013) were, in that order, 103%, 88% and 82%.
The like results for SIK3 (UniProt Q9Y2K2) were, in that order, 98%, 99% and 73%.
For Aurora A, in that order: 126%, 102% and 84%.
For Lck (UniProt P06239), the kinase activity remaining by setting is: (inhibitor concentration 0.1 µM) 108%; (inhibitor concentration 1 µM) 95%; (inhibitor concentration 10 µM) 86%.
In the case of MST2 (UniProt Q13188), the kinase activity remaining reads like this: (inhibitor concentration 0.1 µM) 131%; (inhibitor concentration 1 µM) 135%; (inhibitor concentration 10 µM) 100%.
